Source: PubChem (several laboratories)
Compounds with a hit are over-represented: about 3.2% of the library has one in this group of screens.
PHOSPHO1 inh: PubChem AID 1565. recombinant PHOSPHO1, absorbance phosphatase assay. inhibition, % at 13.3 µM. actives 1.1% (n = 290,000); in the data active = inhibition above about 60%
ANO1 block: TMEM16A chloride channel inhibitors, primary screen, cell-based, HTS; Anoctamin-1 (Mus musculus), Q8BHY3; HEK293 TMEM16A/YFP iodide influx fluorescence, ionomycin; normalized B-score (activity score, 25-100; higher = stronger inhibition) at 10 µM; actives 1.2% (n = 310,000);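 active = ratio plate-corrected score three or more library SD toward inhibition, starting fluorescence score within five deviations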;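 also: score derived from kinetic fluorescence span divided by baseline fluorescence per well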
CHT allo act: CHT positive allosteric modulators, primary screen, cell-based, membrane potential dye, choline EC20; B-score at 10 µM; High affinity choline transporter 1 (Homo sapiens), Q9GZV3; actives 0.49% (n = 310,000); CHT-expressing cells; active compounds read high; LV-AA mutant CHT in HEK293 cells;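 active = initial fluorescence not abnormally high and integrated response B-score, plate-corrected, over 3 SD above library mean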
HDAC3 inh: HDAC3 deacetylase inhibitors, primary screen, biochemical, fluorescence, cell-free homogeneous | inhibition, % at 8.3 µM | AID 2718, 2010 | recombinant HDAC3, fluorogenic peptide/trypsin coupled | actives 0.15% (n = 320,000); in the data active = inhibition above about 26%, passing the limit was not always enough
CHT block: inhibitors of human choline transporter CHT; actives 0.86% (n = 310,000); CHT-expressing cells, membrane potential dye, choline response; active compounds read low; High affinity choline transporter 1 (Homo sapiens), Q9GZV3; AID 488975, 2010; B-score at 10 µM;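 active = B-score over 3 SD under the library average, and starting fluorescence ratio not unusually high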;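 also: choline stimulus applied at its EC90 after an EC20 pre-addition; B-score computed on integrated fluorescence ratio after choline addition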
TMEM16A act: TMEM16A chloride channel activators or potentiators, primary screen, cell-based, HTS | Anoctamin-1 (Mus musculus), Q8BHY3 | HEK293 TMEM16A/YFP-H148Q/I152L, iodide quench fluorescence; active compounds read low | B-score at 10 µM | actives 0.3% (n = 340,000);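 active = fluorescence-ratio B-score plate-corrected deviation score at least 3 library SD below zero, with starting fluorescence score within 5 deviations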;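 also: channel opened by trigger with iodide after compound preincubation; score built on the fluorescence ratio of max minus min over baseline; more negative score means more quench and so TMEM16A activation or potentiation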
CHT block conf: CHT inhibitors, confirmation, cell-based, membrane potential dye, duplicate; shares compounds with CHT block; CHT-expressing cells, choline membrane potential dye; LV-to-AA substituted CHT, HEK293 cells; CHT activity remaining % of control (active compounds read low), % at 10 µM; actives 70% (n = 2,400); AID 493221, 2011;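 active = choline transporter activity left, mean of duplicates at 10 µM, below buffer-only control mean minus 3 SD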;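 also: depolarization triggered by choline at its EC90 following an EC20 pre-addition; 0% = hemicholinium-3 full block and 100% = buffer-only control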
HEK293 CHT ctr: membrane potential effects in parental HEK293, counter-screen for CHT inhibitor project, cell-based, membrane potential dye | actives 4% (n = 2,400) | membrane potential ratio readout (active if shifted either direction beyond buffer ±3SD; no single direction) at 10 µM | shares compounds with CHT block | choline response; active = decrease or increase beyond buffer ±3SD | AID 493222, 2011;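 also: parental cells lack the transporter so any hit is non-specific; ratio is peak minus trough fluorescence over baseline after EC90 choline challenge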
* hit, by the source's call; i = inactive; . = not tested or not shown.

SMILES | PHOSPHO1 inh | ANO1 block | CHT allo act | HDAC3 inh | CHT block | TMEM16A act | CHT block conf | HEK293 CHT ctr
Cc1onc(-c2ccccc2Cl)c1C(=O)NCc1cccs1 | 22 | i | i | -1 | i | i | . | .
CC(OC(=O)c1cc(S(=O)(=O)N2CCOCC2)ccc1F)C(=O)NC1CCCC1 (centres undefined) | . | . | . | -1 | . | . | . | .
COc1ccc(-c2[nH]ncc2CNC(C)c2ccccc2Cl)cc1F (centres undefined) | 6 | i | i | -5 | i | i | . | .
O=c1cc(CSc2nc3cc(Cl)ccc3o2)nc2sccn12 | 2 | i | i | 3 | -5.4* | i | 51%* | i
CC[C@@H](C)C(NC(=O)OC(C)(C)C)c1cn([C@@H](CCCCNC(=O)OC(C)(C)C)C(=O)N2CCN(C(=O)OC(C)(C)C)CC2)nn1 (some centres undefined) | 14 | i | i | 2 | -11* | i | i | i
CCN(CC)CCCNC(=O)c1cn(CC)c2ccc(S(=O)(=O)N(C)C3CCCCC3)cc2c1=O | 51 | i | i | 4 | -5.7* | i | 61%* | i
Cc1cc(C)c(C(=O)c2cccs2)c(C)c1 | . | . | . | . | . | i | . | .
CCOC(=O)C(=Cc1c[nH]c2ccc(S(=O)(=O)N(C)C)cc12)C(=O)OCC | 37 | i | i | 4 | -6.4* | i | 33%* | i
O=C(NCc1ccccc1)N1CCCC1 | 19 | i | i | 1 | i | i | . | .
COc1ccccc1N(Cc1cc2ccc(C)cc2[nH]c1=O)C(C)=O | -23 | i | i | -3 | i | i | . | .
O=C(c1ccco1)N1CCN(S(=O)(=O)c2ccc3[nH]c(=O)oc3c2)CC1 | -4 | i | i | -2 | i | i | . | .
O=C(NC1CCCCC1)C(c1ccc2ncccc2c1)N(Cc1ccc2c(c1)OCO2)C(=O)c1ccc2c(c1)OCCO2 (centres undefined) | -22 | i | i | 6 | -14* | i | 30%* | i
CCCN(CCC)CCCNS(=O)(=O)c1cc(Br)cc2c1N(C(C)=O)CC2 | 50 | i | i | -1 | i | i | . | .
O=C(COC(=O)c1ccc(S(=O)(=O)NCc2ccco2)cc1)NCC1CCCCC1 | 3 | i | i | 3 | i | i | . | .
Cn1nccc1C(=O)NCCN1C(=O)OC(C)(C)C1(C)O (centres undefined) | 32 | i | i | -6 | i | i | . | .
CN(Cc1cccs1)C(=O)CCc1c[nH]c2ccccc12 | -2 | i | i | . | i | i | . | .
COc1ccc(-c2nc(-c3cccs3)c(-c3cccs3)[nH]2)cc1O | 12 | i | i | -2 | -7.2* | i | 70%* | i
COc1cc(OC)cc(C(=O)N[C@H](C(=O)Nc2cc(C)cc(C)c2)C(C)C)c1 | -1 | i | i | -7 | i | i | . | .
N#Cc1c(Cl)cccc1N1CCCC1 | 39 | i | i | 5 | -7.2* | i | 49%* | i
CCOC(=O)c1ccc2c(c1)[nH]c(=S)n2CC | -30 | i | i | 7 | -5.1* | i | 56%* | i
CNS(=O)(=O)c1ccc(C(=O)NCC(=O)NCCC(c2ccccc2)c2ccccc2)cc1 | . | . | . | -2 | . | i | . | .
CC1=C(CC(=O)c2ccccc2)C(=O)c2ccccc2C1=O | 24 | i | i | 6 | i | i | . | .
COc1ccc(OCC(O)Cn2c(=N)n(CCN3CCOCC3)c3ccccc32)cc1 (centres undefined) | 3 | i | i | -2 | i | i | . | .
COc1cccc(NC(=O)c2nc(S(C)(=O)=O)ncc2Cl)c1 | 27 | i | i | -2 | -6.8* | i | 36%* | i
CCN(CC)CCNC(=O)Cn1cnc2sc(C)c(S(=O)(=O)N3CCC(C)CC3)c2c1=O | 22 | i | i | 3 | i | i | . | .
SMILES | PHOSPHO1 inh | ANO1 block | CHT allo act | HDAC3 inh | CHT block | TMEM16A act | CHT block conf | HEK293 CHT ctr
CN1CCN(c2nc3ccccc3nc2C(C#N)S(=O)(=O)c2ccccc2)CC1 (centres undefined) | 37 | i | i | 2 | i | . | . | .
CCN(CC(=O)NCc1ccc(F)cc1)C(=O)c1ccc(C(=O)c2ccccc2)cc1 | -12 | i | i | -3 | -5.7* | i | i | i
O=C(CCn1c(=S)[nH]c2ccccc2c1=O)NCC1CCCO1 (centres undefined) | -14 | i | i | -2 | i | i | . | .
COc1ccc(-n2cnnc2SCC(=O)Nc2cc(S(=O)(=O)N3CCCCC3)ccc2C)cc1 | -5 | i | i | . | -5.3* | i | 53%* | i
CC1CCN(S(=O)(=O)c2ccc3c(c2)N(CC(=O)NCCCN2C(C)CCCC2C)C(=O)CO3)CC1 (centres undefined) | 32 | i | i | -3 | -7.4* | i | 34%* | i
CCCC(=O)Nc1nnc(SCC)s1 | -1 | i | i | 4 | i | i | . | .
COc1ccc(C2(O)CCN(C(=O)NC3CCCCC3)CC2)cc1 | 9 | i | i | 11 | -7.8* | i | 36%* | i
O=C(OCc1ccccc1)N1CCOCCN(C(=O)OCc2ccccc2)CCOCC1 | 41 | i | i | -9 | i | i | . | .
O=C(OCC#CCSc1nnc(-c2cccc3ccccc23)o1)c1cccs1 | 32 | i | i | -5 | i | i | . | .
COc1ccc(C(=O)CSC2=C(C#N)C3(CCCCC3)C(C#N)=C(N)N2)cc1 | 11 | i | i | 11 | i | i | . | .
COc1ccc(C(=O)c2cc([N+](=O)[O-])ccc2N2CCN(C)CC2)cc1 | 37 | i | i | 6 | -6.9* | i | 44%* | 4.7*
CC(NC(=O)C1CCCN1S(=O)(=O)c1cccc2nsnc12)c1ccccc1 (centres undefined) | 42 | i | i | -5 | i | i | . | .
CCOC(=O)c1[nH]c2ccc(OCC)cc2c1NC(=O)CN1CCN(c2ccccn2)CC1 | -26 | i | i | -3 | i | i | . | .
Nc1nonc1N/N=C\c1ccccc1 | 12 | i | i | 5 | i | i | . | .
